Assay outcomes (PubChem BioAssay)
Cruzain inh noDet = blocks cruzain activity in detergent-free assay; 200,000 compounds, 2.3% hits; AID 1476; P25779; Potency, µM, actives largely listed as inhibitors; purified cruzain, Z-FR-AMC fluorescence, no detergent; further: nearly all actives have a fitted effect of over 40% in size
Target sequence (P25779 123-467 limits assumed): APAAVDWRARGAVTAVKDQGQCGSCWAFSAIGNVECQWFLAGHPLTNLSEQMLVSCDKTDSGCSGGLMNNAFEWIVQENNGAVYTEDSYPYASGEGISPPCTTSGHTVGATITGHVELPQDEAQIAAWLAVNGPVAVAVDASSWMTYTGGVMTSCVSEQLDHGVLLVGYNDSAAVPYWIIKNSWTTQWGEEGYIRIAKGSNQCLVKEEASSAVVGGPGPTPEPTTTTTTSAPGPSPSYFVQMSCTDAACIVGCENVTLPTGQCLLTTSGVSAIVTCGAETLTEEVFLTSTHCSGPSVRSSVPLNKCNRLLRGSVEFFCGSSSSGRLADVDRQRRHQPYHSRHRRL
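Purified cruzain at 1.5 nM, pre-incubated 15 min with compound at room temperature in 100 mM sodium acetate pH 5.5, 5 mM DTT, 0.00005% Triton X-100. Reaction started with 2 uM Z-FR-AMC; AMC fluorescence increase over 60 s gives rate.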
Cruzain inh Det = inhibitors of Trypanosoma cruzi cruzain with detergent; P25779; Potency, µM, hits mostly inhibitors; purified cruzain, Z-FR-AMC fluorescence, 0.01% Triton; AID 1478; 200,000 compounds, 0.43% hits; further: nearly all actives have a fitted effect of over 40% in size
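Cysteine protease activity tested under reducing, mildly acidic conditions (100 mM sodium acetate pH 5.5, 5 mM DTT) plus 0.01% Triton X-100. Cruzain 1.5 nM; substrate Z-FR-AMC 2 uM; 15 min compound preincubation at room temperature.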
A number is an active result; ! = a repeat was not active. A selection: hits, their analogues and other compounds. The true share with any hit is near 2.5%. The call rests on the fitted dose curve; in most records, active means well fitted curve in the direction sought with a large enough effect; inconclusive means small, poorly fitted or top-dose-only effect, or another doubt; inactive means no such curve, though single readings can be large; an effect the other way counts as inactive or inconclusive.

Results for Cc1ccc(CNC(=O)Cc2c(C)c3c(cc(C)c4c(C)coc43)oc2=O)cc1 ?
Cruzain inh noDet: inactive; Cruzain inh Det: inactive

Results for O=C(O)c1ccccc1-c1c2cc(Br)c(=O)cc-2oc2[c]([Hg])c(O)c(Br)cc12 ?
Cruzain inh noDet: inconclusive; Cruzain inh Det: 20µM!

Results for O=C(NC1CCCCC1)c1ccccc1NC(=S)NC(=O)C1CCC1 ?
Cruzain inh noDet: inactive; Cruzain inh Det: inactive

How did COC(=O)c1ccc(Sc2ccc(C)cc2)c(N)c1 do in these assays?
Cruzain inh noDet: inactive; Cruzain inh Det: inactive

What do the screens show for `Nc1nc(Nc2cccc(F)c2)nc2ccccc12`?
Cruzain inh noDet: 16µM; Cruzain inh Det: inconclusive

How did COc1ccccc1C(=O)NCCc1nc2ccccc2[nH]1 do in these assays?
Cruzain inh noDet: 5µM; Cruzain inh Det: 16µM

Results for COc1ccc(-c2onc(C)c2C)cc1S(=O)(=O)N1c2ccccc2CC1C (stereo unspecified) ?
Cruzain inh noDet: inactive; Cruzain inh Det: inactive

Results for Cc1ccc(C)c(NC(=O)CN2CCSc3ccc(S(=O)(=O)N4CCCC4)cc32)c1 ?
Cruzain inh noDet: inactive; Cruzain inh Det: inactive

Results for CC(C)COc1ccc(-c2nn(-c3ccccc3)cc2C(=O)Nc2nccs2)cc1 ?
Cruzain inh noDet: 10µM; Cruzain inh Det: inactive

How did O=C(O)c1cc(NS(=O)(=O)c2ccc(N3CCOCC3)c([N+](=O)[O-])c2)cc(C(=O)O)c1 do in these assays?
Cruzain inh noDet: inactive; Cruzain inh Det: inactive

What do the screens show for `COc1ccc(-c2[nH]ncc2C(=O)NCc2cccc(Cl)c2)cc1`?
Cruzain inh noDet: inactive; Cruzain inh Det: inactive

How did O=C(NCc1ccccc1Br)C1CCCN(C(=O)N2CCOc3ccccc32)C1 (stereo unspecified) do in these assays?
Cruzain inh noDet: inactive; Cruzain inh Det: inactive

What do the screens show for `COc1ccc(CCn2c(N)c(S(=O)(=O)c3cccs3)c3nc4ccccc4nc32)cc1OC`?
Cruzain inh noDet: inactive; Cruzain inh Det: inactive

How did N#Cc1c(NC(=O)CN2CCOCC2)oc(-c2ccccc2)c1-c1ccccc1 do in these assays?
Cruzain inh noDet: inconclusive; Cruzain inh Det: inactive

Results for O=C(Nc1ccc(-c2nc3ccccc3s2)c(O)c1)C1=COCCO1 ?
Cruzain inh noDet: inconclusive; Cruzain inh Det: 15.8µM

What do the screens show for `O=C(Nc1ccc(F)cc1)Nc1ccc(N2CCCC2)c(S(=O)(=O)Nc2ccccc2Cl)c1`?
Cruzain inh noDet: 3.2µM; Cruzain inh Det: inactive

What do the screens show for `Cc1cccc(CCNC(=O)c2sc3nc4n(c(=O)c3c2C)CCCC4)c1`?
Cruzain inh noDet: inactive; Cruzain inh Det: inactive

How did CCc1nnc(NS(=O)(=O)c2ccc(NC(=S)NC(=O)c3ccccc3)cc2)s1 do in these assays?
Cruzain inh noDet: inactive; Cruzain inh Det: inactive

What do the screens show for `CCc1ccc(-c2cc(-c3n[nH]c(=S)n3CC)c3ccccc3n2)cc1`?
Cruzain inh noDet: 16µM; Cruzain inh Det: inactive

What do the screens show for `CC(=O)c1c(N2CCN(Cc3ccccc3)CC2)[nH]c(-c2ccccc2)nc1=S`?
Cruzain inh noDet: 10µM; Cruzain inh Det: inactive

What do the screens show for `Cc1ccc(C(=O)Nc2ccc3c(c2)N(C)C(=O)c2ccccc2S3)cc1`?
Cruzain inh noDet: inactive; Cruzain inh Det: inactive

Results for CCC(=O)Nc1nnc(S(=O)(=O)N(C)Cc2ccccc2)s1 ?
Cruzain inh noDet: inactive; Cruzain inh Det: inactive

Results for O=C(N/N=C/c1ccncc1)c1cccc(NC(=O)c2ccccc2Cl)c1 ?
Cruzain inh noDet: inactive; Cruzain inh Det: inactive

Results for CN(C)S(=O)(=O)c1ccc(C(=O)Nc2nnc(SCc3cccc4ccccc34)s2)cc1 ?
Cruzain inh noDet: inconclusive; Cruzain inh Det: inactive

What do the screens show for `COc1ccccc1-c1nnc(Nc2nc3c(OC)cccc3s2)o1`?
Cruzain inh noDet: 31.6µM; Cruzain inh Det: inconclusive

How did COc1ccc(CCNC(=O)C(C)n2nc(C)c3sc4ccccc4c3c2=O)cc1OC (stereo unspecified) do in these assays?
Cruzain inh noDet: 32µM; Cruzain inh Det: inactive

What do the screens show for `CCN(CC)C(=O)c1sc(NC(=O)C2c3ccccc3Oc3ccccc32)c(C(=O)OC(C)C)c1C`?
Cruzain inh noDet: inactive; Cruzain inh Det: inactive

Results for CN(C)c1ncc2ncc(=O)n(C[C@H]3CCCO3)c2n1 ?
Cruzain inh noDet: inactive; Cruzain inh Det: inactive

How did CCOc1ccc(S(=O)(=O)c2c(C(=O)c3ccccc3)cnc3cc4c(cc23)OCCO4)cc1 do in these assays?
Cruzain inh noDet: 32µM; Cruzain inh Det: inactive

Results for Cc1ccc(CNC(=O)Cc2csc(Nc3nc(=S)[nH]c4ccccc34)n2)cc1 ?
Cruzain inh noDet: 10µM; Cruzain inh Det: inactive

What do the screens show for `COc1cc2ncc3c(-c4ccccc4)nn(CC(=O)NC4CCCCC4)c3c2cc1OC`?
Cruzain inh noDet: inactive; Cruzain inh Det: inactive

What do the screens show for `COc1ccc(-c2nc(-c3cccc(C)c3)[nH]c(=O)c2C#N)cc1`?
Cruzain inh noDet: 10µM; Cruzain inh Det: inactive

What do the screens show for `O=[N+]([O-])c1cccc2ccc(/C=C/c3ccc(Cl)cc3)nc12`?
Cruzain inh noDet: 10µM; Cruzain inh Det: inactive

What do the screens show for `CCOC(=O)c1sc(NC(=O)c2cc(-c3ccccc3C)nc3ccccc23)c(C#N)c1C`?
Cruzain inh noDet: 10µM; Cruzain inh Det: inactive

What do the screens show for `Cc1ccc(NC(=O)Cn2c(=O)n(CCC(=O)N3CCc4ccccc4C3)c(=O)c3ccccc32)c(C)c1`?
Cruzain inh noDet: inactive; Cruzain inh Det: inactive

What do the screens show for `O=C(CNC(=O)c1cccs1)OCC(=O)c1ccccc1`?
Cruzain inh noDet: inactive; Cruzain inh Det: inactive

Results for CCOC(=O)c1c(C)[nH]c(C(=O)CSc2ccccc2)c1C ?
Cruzain inh noDet: inconclusive; Cruzain inh Det: inactive

What do the screens show for `O=C(Nc1nc2ccc(Cl)cc2s1)c1ccc(S(=O)(=O)N2CCCC2)cc1`?
Cruzain inh noDet: inactive; Cruzain inh Det: inactive

Results for O=C(O)c1c(Cl)c(Cl)c(Cl)c(Cl)c1-c1c2cc(I)c(=O)c(I)c-2oc2c(I)c(O)c(I)cc12 ?
Cruzain inh noDet: inactive; Cruzain inh Det: 13µM

Results for Cc1ccc(N=C2C(=S)N(c3ccc(C)cc3)C(=N)N2/N=C/c2ccc(Cl)cc2)cc1 ?
Cruzain inh noDet: 3.16µM; Cruzain inh Det: inactive

What do the screens show for `Cc1ccc(CNC(=O)c2ccc3c(O)c(S(=O)(=O)c4ccccc4)c(=O)[nH]c3c2)cc1`?
Cruzain inh noDet: inactive; Cruzain inh Det: inactive

What do the screens show for `COc1cccc(NC(=O)CSc2nnc(COc3ccc(Cl)cc3)o2)c1`?
Cruzain inh noDet: inconclusive; Cruzain inh Det: inactive

What do the screens show for `COc1ccccc1CNC(=O)c1cc2sccc2n1Cc1ccc(F)cc1`?
Cruzain inh noDet: inactive; Cruzain inh Det: inactive

How did CCOCCc1nn2c(=O)cc(COC(=O)c3ccccc3NC(=O)C3CCCCC3)nc2s1 do in these assays?
Cruzain inh noDet: inactive; Cruzain inh Det: inactive

What do the screens show for `CCc1cccc(C)c1NC(=O)C1CCN(c2nnc(C)c3c(C)n(-c4ccccc4)nc23)CC1`?
Cruzain inh noDet: inactive; Cruzain inh Det: inactive

Results for COC(=O)C1=C(C)Nc2sc(C(N)=O)c(N)c2C1c1ccncc1 (stereo unspecified) ?
Cruzain inh noDet: inactive; Cruzain inh Det: inactive

How did Cc1cccc(C)c1NC(=O)COC(=O)c1c2c(nc3ccccc13)/C(=C\c1ccc3c(c1)OCO3)CCC2 do in these assays?
Cruzain inh noDet: 7.9µM; Cruzain inh Det: inactive
